Rows were chosen to be rich in hits. Some 13% of all compounds tested hit in one or more screens of this group.
Marburg entry inh: Marburg virus entry inhibition; 300,000 compounds, 1.8% hits; Potency, µM (top dose mostly 37.8 µM), most hits filed as inhibitors; Marburg virus pseudotyped entry inhibition, cell reporter; AID 540276; calls by dose curve; tested in HEK293 cells
FMDV antiviral: foot and mouth disease virus antiviral activity. AID 1159524. Potency, µM (series often up to 57.9 µM), hits mostly inhibitors. FMDV antiviral cell-based qHTS. 410,000 compounds, 1.2% hits; calls by dose curve; tested in HEK293T cells; also: read-out not given here; nearly all actives have a fitted effect of over 45% in size
HCV inhibitor: blocks hepatitis C virus; Huh7.5.1 HCVcc-Cre infection, luciferase reporter, 44 h; Potency, µM (series often up to 41.8 µM), actives largely listed as inhibitors; 340,000 compounds, 3.4% hits; active = well fitted inhibition curve with a large enough effect; inconclusive = small, poorly fitted or top-dose-only effect, or another doubt; inactive = no such curve, though single readings can be large or run the other way
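Cells (1,000/well) were plated 4 h before compound, then infected with HCVcc-Cre virus (~0.5 moi). After 44 h further culture, infection was read as luciferase luminescence following a 15 min substrate incubation at room temperature.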
Cycloheximide cs: counter-screen hit for Shiga toxin inhibitors, cycloheximide | cell reporter, cycloheximide protein synthesis inhibition counterscreen | max response, % | 300,000 compounds, 12% hits; in the data active = max response mostly above about 13%, no sharp cut-off; inactive = mostly below about 14%; also: read at 38.3 µM for the half of the compounds with a filed dose
Shiga inhibitor: Shiga toxin inhibition. Vero cells, Shiga toxin protein synthesis inhibition reporter. inhibition, % at 38.7 µM. 290,000 compounds, 9.2% hits. AID 2315; in the data active = inhibition mostly above about 28%, no sharp cut-off; inactive = mostly below about 43%
Lassa entry inh: blocks Lassa virus binding to or entry into cells; Lassa virus pseudotype entry inhibition, cell reporter; Potency, µM (titrated, usually from 37.9 µM), most hits filed as inhibitors; 300,000 compounds, 1.2% hits; calls by dose curve; tested in HEK293 cells; also: nearly all actives have a fitted effect of over 50% in size
Numbers stand for hits; - = inactive; ? = inconclusive; . = no result shown; + = active, no number.

SMILES | Marburg entry inh | FMDV antiviral | HCV inhibitor | Cycloheximide cs | Shiga inhibitor | Lassa entry inh
COc1ccc(/C=N/NC(=O)c2cccc(NC(C)=O)c2)c(OC)c1 | - | - | - | - | - | -
CC(C)COC(=O)N(C)C[C@H]1OCc2cn(nn2)CCCC(=O)N([C@@H](C)CO)C[C@@H]1C | . | - | . | . | . | .
Cc1ccccc1C1c2[nH]c3ccccc3c2C[C@H]2C(=O)N(C3CCN(Cc4ccccc4)CC3)CC(=O)N12 (some centres not stated) | . | . | . | - | - | .
Cc1onc(C(=O)N2CCOCC2)c1[N+](=O)[O-] | . | - | - | - | - | .
COCCC(=O)N1CCC(Oc2ccc(C(=O)NCc3ncc(C)[nH]3)cc2)CC1 | - | - | - | - | - | -
COc1ccc(/C=C(\NC(=O)c2ccc([N+](=O)[O-])cc2)C(=O)NCCCn2ccnc2)cc1 | - | - | - | - | - | -
Cc1cc(NC(=O)c2sc3ccccc3c2O)no1 | . | - | - | 62 | 82 | .
COc1ccccc1C(=O)NCC(=O)N/N=C/c1cc(Br)ccc1OCc1ccccc1 | ? | ? | 10µM | - | - | ?
COc1ccccc1N1CCN(C(CNC(=O)C(=O)NCCc2ccccc2)c2cccnc2)CC1 (configuration not stated) | . | 25µM | . | . | . | -
O=C(CC(c1ccccc1)c1ccccc1O)N1CCCC1 (configuration not stated) | - | - | - | - | - | -
O=C(/C=C/c1ccc2c(c1)OCO2)c1ccco1 | - | - | - | 16.6 | 29.4 | -
S=C1NC2(CCCCCC2)N=C1c1ccccc1 | - | - | ? | - | - | -
COCCc1nn2c(=O)cc(COC(=O)COc3ccc(F)cc3)nc2s1 | . | - | . | . | . | -
O=C(c1cccc(-c2nnc(-c3ccccc3)o2)c1)N1CCCCC1 | - | - | - | 51 | 66 | -
COc1ccc(Cl)cc1-n1c(/C=C/c2cccc3ccccc23)nc2ccccc2c1=O | . | - | . | . | . | -
Cc1ccc(/C=C/c2nc3ccccc3[nH]2)o1 | ? | - | - | 40 | 51 | ?
O=C(Nc1ccc(Cl)c(Cl)c1)N1N=CCC1c1ccccc1 (configuration not stated) | ? | - | 10µM | - | - | ?
CCCCNC(=O)C1(C)CCCCN1Cc1ccccc1-c1ccccc1 (configuration not stated) | . | - | . | . | . | .
O=C(COC(=O)C1CC(=O)N(Cc2ccco2)C1)c1ccc(OC(=O)c2ccco2)cc1 (configuration not stated) | ? | - | - | 10 | - | -
COc1ccc(-c2c(C3C4C=CCC(C)C4C(=O)N3Cc3ccccc3)ccc3ccccc23)cc1OC (configuration not stated) | . | . | . | - | - | .
O=C(NC(Cc1ccccc1)C(=O)Oc1ccc2c(C(F)(F)F)cc(=O)oc2c1)OCc1ccccc1 (configuration not stated) | - | - | - | - | - | -
Cc1cc(SCc2ccc(Cl)c(Cl)c2)nc(=O)[nH]1 | . | - | - | 28 | - | .
CCOC(=O)C1=C(C)NC(=S)NC1c1ccc(-c2cccc(Cl)c2C)o1 (configuration not stated) | ? | ? | 6.3µM | - | - | ?
COc1ccc(NC(=O)CCS(=O)(=O)c2nc(-c3cccs3)cc(C(F)(F)F)n2)cc1OC | ? | 22µM | . | . | . | ?
NC(=S)N/N=C/c1cccc(O)c1O | ? | - | ? | - | - | ?
SMILES | Marburg entry inh | FMDV antiviral | HCV inhibitor | Cycloheximide cs | Shiga inhibitor | Lassa entry inh
CN1/C(=C/C(=O)C2CCC2)Sc2ccccc21 | - | . | ? | 56.6 | 138.8 | -
Cc1cc(NCCOCCO)n2ncc(-c3ccc(Cl)cc3)c2n1 | ? | - | ? | 23 | 74 | -
Nc1c(N=Nc2ccccc2F)c(=O)[nH]n1-c1ccccc1 | ? | - | - | 44 | 63 | ?
CCOC(=O)c1c(C)oc2c1c(C=NCCC(=O)O)c(O)c1ccccc12 | - | - | - | - | - | ?
c1cc2c(cc1-c1ccc3c(c1)OCO3)CNCc1cnnn1-2 | . | - | . | . | . | .
Cc1c(NC(=O)c2nn3c(c2Br)NC(c2ccccc2)CC3C(F)(F)F)c(=O)n(-c2ccccc2)n1C (configuration not stated) | ? | - | - | - | - | -
CC(=O)C1=C(O)C(=O)N(CCCO)C1c1ccccc1 (configuration not stated) | - | . | - | - | - | -
COc1ccsc1NC(=O)OCc1ccc(Cl)cc1 | . | - | - | 36.7 | 44.0 | .
Cc1cccc(-c2cnn(-c3cccc([N+](=O)[O-])c3)c2N)c1 | - | - | - | 22 | - | -
CCOCCSc1nnc2nc(C)cc(C)n12 | - | - | - | - | - | -
O=C1/C(=C/c2cccc3ccccc23)CCCc2ccccc21 | - | - | ? | 29 | 51 | -
COCC(C)N=C1NN=C(c2cc(C)n(Cc3ccccc3Cl)c2C)CS1 (configuration not stated) | . | - | ? | 55.0 | 107.6 | .
COc1ccccc1OC(C)C(=O)N1CCC(Cc2ccccc2)CC1 (configuration not stated) | - | - | - | - | - | -
Cc1nc2c(N=Nc3ccccc3F)c(N)nn2c(N)c1C#N | ? | - | - | 16 | - | -
OCCCn1c(C2CCCN2c2nc(-c3ccc(F)cc3)cs2)nc2cc(Cl)c(Cl)cc21 (configuration not stated) | . | - | ? | . | . | .
CCSC1=N/C(=C\c2ccccc2)C(=O)N1c1ccc(OC)cc1 | - | - | 10µM | - | - | -
COc1ccc(/C(C)=N/NC(=O)C2C3CCCCC32)c(OC)c1 (configuration not stated) | - | - | - | - | 41 | -
c1cc(-c2nnc(-c3ccncc3)o2)ccn1 | - | - | - | - | - | -
Cc1ccc2oc(C(=O)NCc3ccc4c(c3)OCO4)c(C)c2c1 | - | - | - | 23.6 | - | ?
CCOC(=O)C1(Cc2cccc(OC)c2)CCN(Cc2cc(OC)ccc2OC)CC1 | ? | - | ? | - | - | ?
COc1ccc(-c2oc3ccc(N4CCOCC4)cc3c2C#CC2(O)CCCCC2)cc1 | . | - | 10µM | . | . | .
O=C(Nc1ccc(Oc2cccnc2)cc1)c1ccc([N+](=O)[O-])cc1 | - | - | ? | - | - | -
O=S(=O)(c1ccc(Oc2ccc(Cl)cc2)nc1)N1CCOCC1 | - | - | - | . | . | ?
Brc1ccc2ncnc(NCc3ccco3)c2c1 | ? | 14.1µM | 25.1µM | - | - | ?
CN(CCC1CCCCO1)C(=O)CCc1nnc(CCCCc2ccccc2)o1 (configuration not stated) | . | - | - | 17.3 | - | .
SMILES | Marburg entry inh | FMDV antiviral | HCV inhibitor | Cycloheximide cs | Shiga inhibitor | Lassa entry inh
CN(C)CCNC(=O)C(=O)NCC(c1ccc2c(c1)OCO2)N1CCOCC1 (configuration not stated) | . | - | . | . | . | ?
CCC(CC)C(=O)Nc1ccc(Sc2ccc([N+](=O)[O-])cc2)cc1 | - | ? | ? | - | - | -
CSc1cccc(NC(=O)C2CCCN(c3ncnc4c3nc3n4CCCCC3)C2)c1 (configuration not stated) | . | ? | 22.4µM | - | - | .
Cc1ccc(NC(=S)c2ccc3ccccc3n2)c(C)c1 | - | - | - | 30 | 85 | ?
COc1ccc(C#Cc2c(-c3ccsc3)oc3ccc(N4CCOCC4)cc23)cc1 | . | - | ? | . | . | .
Nc1nc(N)c(N=Nc2ccccc2)c(=O)[nH]1 | ? | - | - | . | . | -
Cc1ccc(NC(=O)c2cc(NC(=O)c3ccco3)ccc2N2CCOCC2)cc1 | - | - | 12.6µM | - | - | ?
CSc1ccc(/C=N/N2CCN(C)CC2)cc1 | ? | - | - | 29 | - | -
Cc1nn(Cc2ccccc2Cl)c(C)c1NC(=O)c1cc(-c2ccc(F)cc2)on1 | ? | - | 3.5µM | - | - | -
Oc1ccc(-c2csc(Nc3ncccn3)n2)cc1O | ? | - | 11µM | 33 | 103 | ?
CCCSc1ncc(Cl)c(C(=O)Nc2ccc(S(=O)(=O)N3CC(C)OC(C)C3)cc2)n1 (configuration not stated) | ? | - | 10µM | - | - | -
COc1ccc(Oc2ncnc3sccc23)cc1 | - | - | - | 42 | 66 | ?

Assay outcomes as filed in PubChem.
